# Test results: PubChem BioAssay
# Activity calls are given as the source filed them.
# Columns and labels:
# [1] = test system: PRMT1 (protein arginine N-methyltransferase 1); experiment: small molecules binding arginine methyltransferase PRMT1 – biochemical, small-molecule microarray, 635 nm fluorescence, primary screen (AID 1088); details: higher = more signal;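 also: binding of Prmt1 protein to compounds spotted on small-molecule microarray slides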
# [2] = growth effects on S. cerevisiae YJM789 – YJM789 clinical isolate, OD600, 24 h, basal, primary screen (AID 1089); details: higher = more signal, called active from +8 up or from −8 down;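 also: growth of clinical yeast isolate S. cerevisiae YJM 789 seeded 1000 cells per well; test concentration not given here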
# [3] = S. pombe growth modifiers, basal conditions – strain 972, OD600, 24 h, no modulator, primary screen (AID 1090);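 also: basal condition with compound alone and no growth modifier present; test concentration not given here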; details: S. pombe 972 growth, higher = more signal, called active from +8 up or from −8 down
# [4] = budding yeast growth modifiers under rapamycin – strain BY4716, OD600, 96 h, primary screen (AID 1091); also: test concentration not given here; details: S. cerevisiae BY4716 + rapamycin, higher = more signal, called active from +8 up or from −8 down
# [5] = biological target: Torsin-1A-interacting protein 2 (Homo sapiens) (UniProt Q8NFQ8); experiment: small molecules binding lysate-expressed LULL1 – cell lysate, human LULL1 lysate, 635/667 nm fluorescence, primary screen (AID 1092); details: small-molecule microarray, hLULL1 lysate binding, 635 nm fluorescence; higher = more signal;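 also: probe is lysate of COS7 cells overexpressing human LULL1; score merges per-feature 667 nm fluorescence with signal-to-noise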
# Torsin-1A-interacting protein 2 (Homo sapiens), sequence (Q8NFQ8 whole entry, looked up): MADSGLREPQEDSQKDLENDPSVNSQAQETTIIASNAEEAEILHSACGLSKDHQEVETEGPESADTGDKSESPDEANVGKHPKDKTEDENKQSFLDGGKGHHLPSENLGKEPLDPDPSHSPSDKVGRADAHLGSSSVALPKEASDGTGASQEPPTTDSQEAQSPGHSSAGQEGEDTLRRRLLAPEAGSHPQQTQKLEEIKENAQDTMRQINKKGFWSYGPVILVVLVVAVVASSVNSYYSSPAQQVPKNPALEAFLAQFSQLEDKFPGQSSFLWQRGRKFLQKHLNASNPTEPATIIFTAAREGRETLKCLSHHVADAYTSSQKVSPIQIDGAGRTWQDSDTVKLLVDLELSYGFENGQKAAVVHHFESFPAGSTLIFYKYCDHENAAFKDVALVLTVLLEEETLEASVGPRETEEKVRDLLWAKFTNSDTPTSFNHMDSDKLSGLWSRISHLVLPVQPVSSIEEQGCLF
# [6] = optical density change of DRC41 E. coli – strain DRC41, OD650, 24 h, E. coli filamentation project, primary screen (AID 1093);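 also: MC1000 strain lacking acrAB efflux and sulA so SOS filamentation is blocked; test concentration not given here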; details: E. coli DRC41 growth, higher = more signal, called active from +8 up or from −8 down
# [7] = probe aLefty2 binding to arrayed compounds – biochemical, biotinylated probe, 635/667 nm fluorescence, primary screen (AID 1094); details: small-molecule microarray, higher = more signal;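 also: score merges spot fluorescence near 667 nm with spot signal-to-noise ratio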
# [8] = test system: Noggin (protein binding on small-molecule microarray); experiment: small molecules binding Noggin protein – biochemical, 635/667 nm fluorescence, primary screen (AID 1095); details: 635 nm fluorescence, higher = more signal;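 also: score merges 667 nm feature fluorescence with signal to noise over triplicate slides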
# [9] = biological target: Neurogenic locus notch homolog protein 3 (Homo sapiens) (UniProt Q9UM47); experiment: small molecules binding NOTCH3 protein – biochemical, 635/667 nm fluorescence, primary screen (AID 1096); details: small-molecule microarray, 635 nm fluorescence, higher = more signal
# Neurogenic locus notch homolog protein 3 (Homo sapiens), sequence (Q9UM47 whole entry, looked up): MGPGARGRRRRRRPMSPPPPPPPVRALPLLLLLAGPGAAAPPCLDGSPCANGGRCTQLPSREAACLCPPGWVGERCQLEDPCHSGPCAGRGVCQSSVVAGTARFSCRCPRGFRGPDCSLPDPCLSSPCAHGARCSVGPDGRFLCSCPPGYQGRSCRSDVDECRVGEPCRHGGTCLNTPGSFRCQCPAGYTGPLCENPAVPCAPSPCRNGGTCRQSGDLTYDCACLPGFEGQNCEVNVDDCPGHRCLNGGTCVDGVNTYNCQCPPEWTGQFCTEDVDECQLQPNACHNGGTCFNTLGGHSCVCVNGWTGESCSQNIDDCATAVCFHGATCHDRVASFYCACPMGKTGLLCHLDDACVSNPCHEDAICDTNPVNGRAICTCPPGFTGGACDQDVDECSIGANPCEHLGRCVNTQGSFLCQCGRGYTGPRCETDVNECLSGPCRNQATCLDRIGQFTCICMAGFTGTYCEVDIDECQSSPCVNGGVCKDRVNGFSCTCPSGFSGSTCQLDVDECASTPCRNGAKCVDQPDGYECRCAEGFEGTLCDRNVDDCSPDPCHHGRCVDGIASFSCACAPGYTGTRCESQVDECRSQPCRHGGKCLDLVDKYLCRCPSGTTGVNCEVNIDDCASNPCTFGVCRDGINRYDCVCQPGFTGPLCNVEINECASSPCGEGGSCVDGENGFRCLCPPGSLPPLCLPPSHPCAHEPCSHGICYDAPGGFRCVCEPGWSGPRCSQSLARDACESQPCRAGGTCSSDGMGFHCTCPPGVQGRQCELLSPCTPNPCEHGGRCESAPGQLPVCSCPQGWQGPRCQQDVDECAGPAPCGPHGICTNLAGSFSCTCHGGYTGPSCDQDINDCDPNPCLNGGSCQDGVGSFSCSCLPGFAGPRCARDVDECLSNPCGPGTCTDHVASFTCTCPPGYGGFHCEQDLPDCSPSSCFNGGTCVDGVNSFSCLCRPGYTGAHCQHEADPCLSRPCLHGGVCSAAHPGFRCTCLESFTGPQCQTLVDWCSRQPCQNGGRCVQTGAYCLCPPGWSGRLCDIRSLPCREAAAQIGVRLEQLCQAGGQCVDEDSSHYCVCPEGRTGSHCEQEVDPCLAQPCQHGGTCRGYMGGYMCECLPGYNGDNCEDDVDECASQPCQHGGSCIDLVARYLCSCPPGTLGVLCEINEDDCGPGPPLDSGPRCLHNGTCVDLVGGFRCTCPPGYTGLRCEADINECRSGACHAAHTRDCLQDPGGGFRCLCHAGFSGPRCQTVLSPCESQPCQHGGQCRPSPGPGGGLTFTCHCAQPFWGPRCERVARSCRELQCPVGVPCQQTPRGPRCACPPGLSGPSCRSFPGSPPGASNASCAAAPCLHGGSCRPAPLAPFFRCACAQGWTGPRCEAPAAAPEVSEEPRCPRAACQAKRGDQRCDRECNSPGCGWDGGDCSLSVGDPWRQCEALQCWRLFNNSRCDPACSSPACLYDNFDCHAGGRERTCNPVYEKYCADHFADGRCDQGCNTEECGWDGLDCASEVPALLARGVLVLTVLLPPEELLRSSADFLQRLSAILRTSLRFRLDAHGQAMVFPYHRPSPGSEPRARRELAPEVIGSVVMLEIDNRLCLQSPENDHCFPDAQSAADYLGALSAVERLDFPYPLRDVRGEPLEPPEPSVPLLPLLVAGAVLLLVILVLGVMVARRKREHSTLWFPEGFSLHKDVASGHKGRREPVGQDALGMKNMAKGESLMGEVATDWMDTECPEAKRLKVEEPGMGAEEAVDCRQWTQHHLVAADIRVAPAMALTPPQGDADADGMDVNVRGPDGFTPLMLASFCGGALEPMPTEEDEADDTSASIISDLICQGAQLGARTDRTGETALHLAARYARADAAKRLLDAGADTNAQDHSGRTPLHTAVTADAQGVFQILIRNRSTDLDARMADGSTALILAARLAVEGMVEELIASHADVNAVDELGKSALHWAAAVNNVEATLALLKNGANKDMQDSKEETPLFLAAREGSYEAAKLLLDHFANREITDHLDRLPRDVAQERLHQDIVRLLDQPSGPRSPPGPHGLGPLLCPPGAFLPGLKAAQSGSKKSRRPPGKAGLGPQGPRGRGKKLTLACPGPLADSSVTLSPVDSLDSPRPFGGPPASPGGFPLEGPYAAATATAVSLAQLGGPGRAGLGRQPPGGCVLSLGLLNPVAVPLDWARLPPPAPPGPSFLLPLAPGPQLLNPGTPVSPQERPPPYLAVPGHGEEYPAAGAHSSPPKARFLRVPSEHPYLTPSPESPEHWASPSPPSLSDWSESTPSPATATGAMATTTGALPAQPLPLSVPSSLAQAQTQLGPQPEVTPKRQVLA
# [10] = probe aEGFR binding to arrayed compounds – biochemical, biotinylated probe, 635/667 nm fluorescence, primary screen (AID 1097); details: small-molecule microarray, higher = more signal;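 also: probe is a biotinylated anti-EGFR antibody binding compounds printed on slides; score combines fluorescence near 667 nm and signal to noise of each spot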
# [11] = test system: Plasmodium falciparum Sir2 (PF13_0152, Sir2A); experiment: Plasmodium falciparum Sir2A binding compounds – biochemical, small-molecule microarray, 635 nm fluorescence, primary screen (AID 1098); details: fluorescence 635 nm, higher = more signal;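 also: score merges spot fluorescence intensity with its signal-to-noise ratio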
# [12] = probe aDKK1 binding to arrayed compounds – biochemical, biotinylated probe, 635/667 nm fluorescence, primary screen (AID 1099); details: small-molecule microarray, higher = more signal;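 also: score merges 667nm spot fluorescence with signal to noise across triplicate slides; reference of the scale not given here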
# [13] = probe aCHRDL2 binding to arrayed compounds – biochemical, biotinylated probe, 635/667 nm fluorescence, primary screen (AID 1100); details: small-molecule microarray, higher = more signal
# [14] = change in splice reporter luminescence, either direction, cell-based, HEK293, spliceosome inhibition project, primary screen (AID 1101); details: HEK293 splicing luciferase reporter, 24 h, higher = more signal, called active from +8 up or from −8 down;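 also: HEK293 cells carrying a splicing-competent luciferase reporter gene; test concentration not given here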
# [15] = biological target: Fibroblast growth factor 10 (Homo sapiens) (UniProt O15520); experiment: compounds binding fibroblast growth factor 10 – biochemical, small-molecule microarray, 635 nm fluorescence, primary screen (AID 1102); details: FGF10 binding, fluorescence 635 nm, higher = more signal
# Fibroblast growth factor 10 (Homo sapiens), sequence (O15520 whole entry, looked up): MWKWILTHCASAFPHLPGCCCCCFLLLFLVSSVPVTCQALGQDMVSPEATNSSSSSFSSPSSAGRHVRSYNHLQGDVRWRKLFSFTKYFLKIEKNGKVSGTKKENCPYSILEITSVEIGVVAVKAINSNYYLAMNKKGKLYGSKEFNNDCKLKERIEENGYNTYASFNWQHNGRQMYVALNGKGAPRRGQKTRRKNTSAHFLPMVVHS
# [16] = test system: glycogen synthase kinase-3 (GSK3A per assay name; protocol says GSK3B); experiment: compounds binding glycogen synthase kinase-3 – biochemical, small-molecule microarray, 635 nm fluorescence, GSK3A, primary screen (AID 1103); details: fluorescence 635 nm, higher = more signal; also: the record names both GSK3A and GSK3B
# [17] = biological target: Epidermal growth factor receptor (Homo sapiens) (UniProt P00533); experiment: compounds binding epidermal growth factor receptor – biochemical, small-molecule microarray, 635 nm fluorescence, primary screen (AID 1104); details: EGFR binding, higher = more signal;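 also: score merges 667 nm emission intensity with spot signal to noise over triplicate slides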
# Epidermal growth factor receptor (Homo sapiens), sequence (P00533 whole entry, looked up): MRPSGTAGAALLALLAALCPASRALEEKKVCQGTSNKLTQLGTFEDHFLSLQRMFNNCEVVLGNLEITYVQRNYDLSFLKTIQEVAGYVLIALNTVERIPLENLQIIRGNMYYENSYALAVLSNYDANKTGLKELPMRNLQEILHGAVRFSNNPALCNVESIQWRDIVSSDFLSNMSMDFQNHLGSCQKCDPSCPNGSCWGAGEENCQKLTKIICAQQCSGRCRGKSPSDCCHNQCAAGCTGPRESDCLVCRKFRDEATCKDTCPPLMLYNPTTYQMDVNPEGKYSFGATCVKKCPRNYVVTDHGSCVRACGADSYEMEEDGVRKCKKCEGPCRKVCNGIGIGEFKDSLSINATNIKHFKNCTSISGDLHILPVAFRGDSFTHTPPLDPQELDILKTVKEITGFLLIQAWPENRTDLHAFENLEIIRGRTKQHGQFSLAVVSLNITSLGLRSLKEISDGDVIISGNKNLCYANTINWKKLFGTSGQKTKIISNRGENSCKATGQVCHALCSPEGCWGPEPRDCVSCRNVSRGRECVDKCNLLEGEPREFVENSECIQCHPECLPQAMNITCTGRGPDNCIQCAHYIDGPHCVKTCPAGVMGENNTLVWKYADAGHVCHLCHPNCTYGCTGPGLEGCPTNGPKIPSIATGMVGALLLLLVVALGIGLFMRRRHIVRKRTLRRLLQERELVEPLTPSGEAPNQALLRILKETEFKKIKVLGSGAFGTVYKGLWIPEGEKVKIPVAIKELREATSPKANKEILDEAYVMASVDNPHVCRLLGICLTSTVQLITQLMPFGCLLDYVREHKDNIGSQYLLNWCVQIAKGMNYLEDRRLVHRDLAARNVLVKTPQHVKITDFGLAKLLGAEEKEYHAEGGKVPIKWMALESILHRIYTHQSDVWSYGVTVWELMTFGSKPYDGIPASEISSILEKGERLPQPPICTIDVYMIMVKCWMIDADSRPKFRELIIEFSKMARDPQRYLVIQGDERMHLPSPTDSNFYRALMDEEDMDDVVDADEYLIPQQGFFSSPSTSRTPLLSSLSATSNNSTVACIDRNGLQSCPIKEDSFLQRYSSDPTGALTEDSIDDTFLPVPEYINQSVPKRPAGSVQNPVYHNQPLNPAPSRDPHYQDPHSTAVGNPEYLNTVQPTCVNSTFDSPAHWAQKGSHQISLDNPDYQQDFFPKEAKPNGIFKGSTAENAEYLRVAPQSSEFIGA
# [18] = biological target: Follistatin-related protein 3 (Homo sapiens) (UniProt O95633); experiment: compounds binding follistatin-related protein 3 – biochemical, small-molecule microarray, 635 nm fluorescence, primary screen (AID 1105); details: FSTL3 binding, higher = more signal;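 also: score merges emission near 667 nm and signal to noise per printed spot across three slides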
# Follistatin-related protein 3 (Homo sapiens), sequence (O95633 whole entry, looked up): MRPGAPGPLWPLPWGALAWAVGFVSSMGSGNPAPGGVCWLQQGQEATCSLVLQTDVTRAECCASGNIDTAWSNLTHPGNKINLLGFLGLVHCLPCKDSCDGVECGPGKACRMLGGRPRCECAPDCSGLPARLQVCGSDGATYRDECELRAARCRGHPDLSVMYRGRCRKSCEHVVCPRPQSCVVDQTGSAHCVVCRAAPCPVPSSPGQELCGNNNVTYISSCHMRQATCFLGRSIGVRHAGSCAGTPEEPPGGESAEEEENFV
# [19] = biological target: Dickkopf-related protein 1 (Homo sapiens) (UniProt O94907); experiment: small molecules binding DKK1 protein – biochemical, small-molecule microarray, 635 nm fluorescence scan, primary screen (AID 1106); details: higher = more signal;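 also: score merges emission near 667 nm with signal to noise over three replicate slides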
# Dickkopf-related protein 1 (Homo sapiens), sequence (O94907 whole entry, looked up): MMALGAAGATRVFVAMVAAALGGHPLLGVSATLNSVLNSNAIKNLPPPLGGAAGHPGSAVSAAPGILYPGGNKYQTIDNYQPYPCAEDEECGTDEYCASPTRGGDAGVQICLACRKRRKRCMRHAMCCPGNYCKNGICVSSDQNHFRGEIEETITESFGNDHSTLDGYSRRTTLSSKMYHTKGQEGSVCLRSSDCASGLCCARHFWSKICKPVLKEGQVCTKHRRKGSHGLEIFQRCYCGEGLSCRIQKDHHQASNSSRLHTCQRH
# [20] = test system: Inhibin beta A chain (activin A); experiment: small molecules binding activin A – biochemical, small-molecule microarray, 635 nm fluorescence scan, primary screen (AID 1107); details: INHBA, higher = more signal;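 also: mouse activin A protein probed at 4.33 µg/mL on printed slides; score merges bound-protein fluorescence near 667 nm with spot signal-to-noise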
Structure (SMILES),composite z-score [1],z-score [2],z-score [3],z-score [4],composite z-score [5],z-score [6],composite z-score [7],composite z-score [8],composite z-score [9],composite z-score [10],composite z-score [11],composite z-score [12],composite z-score [13],z-score [14],composite z-score [15],composite z-score [16],composite z-score [17],composite z-score [18],composite z-score [19],composite z-score [20]
O=C1[C@H]2[C@H]3[C@H](O)[C@H](O)CC(=NOC[C@@H](O)COCc4ccco4)[C@@H]3CC[C@H]2C(=O)N1c1ccc(F)cc1F,0.601,-0.236 (inactive),0.0766 (inactive),-1.25 (inactive),-1.34,0.363 (inactive),-0.223,1.01,0.0986,-0.0828,0.365,-0.399,-0.712,0.237 (inactive),0.579,0.318,0.931,0.499,0.671,0.574
COc1cccc([C@@H]2Oc3ccc(Br)cc3C(=O)[C@H]2O)c1,-0.366,-2.84 (inactive),-10.6 (active),-1.5 (inactive),1.49,0.9 (inactive),-0.0615,1.13,0.834,-0.0828,0.237,-0.257,-0.423,-1.7 (inactive),1.19,0.101,0.312,0.892,0.221,0.287
CCOC(=O)NN=C1C[C@@H](O)[C@@H](O)[C@@H]2[C@@H]3C(=O)N(CC)C(=O)[C@@H]3CC[C@@H]12,0.268,-0.846 (inactive),0.0572 (inactive),-0.293 (inactive),1.31,-0.319 (inactive),-0.176,0.299,0.905,0.0082,0.163,-0.407,-0.263,0.379 (inactive),0.664,0.434,0.684,0.518,0.14,-0.232
CCOC(=O)NN=C1C[C@@H](O)[C@@H](O)[C@@H]2[C@@H]3C(=O)N(C4CCCCC4)C(=O)[C@@H]3CC[C@H]12,0.314,0.351 (inactive),0.458 (inactive),0.529 (inactive),0.746,-0.931 (inactive),-0.139,0.315,0.213,-0.0776,0.253,0.135,-0.0663,0.035 (inactive),0.38,0.518,0.416,0.333,0.701,-0.341
CCOC(=O)CCN1C(=O)[C@H]2[C@H]3[C@H](O)[C@H](O)CC(=NOCc4ccccc4)[C@@H]3CC[C@H]2C1=O,0.454,-0.14 (inactive),0.116 (inactive),-0.664 (inactive),0.175,-0.961 (inactive),-0.147,0.676,1,-0.0597,0.174,-0.206,-0.608,0.0671 (inactive),0.526,0.597,0.641,0.749,0.4,0.0727
COc1ccc(O[C@H]2C=C[C@@H](c3ccccc3)O[C@@H]2COC(=O)N2CCCCC2)cc1,0.38,0.523 (inactive),-0.897 (inactive),0.156 (inactive),-0.616,0.555 (inactive),0.0116,0.0935,-1.08,-0.0527,-0.0945,-0.173,-0.225,0.757 (inactive),-0.398,-0.732,0.0392,-0.0999,0.0004,1.42
Cc1cc(C)c(-c2cc([C@H](C)ON=C3[C@H]4CCn5c(=O)n(-c6ccccc6)c(=O)n5[C@H]4[C@H](O)[C@@H]4O[C@H]34)on2)c(C)c1,0.432,0.566 (inactive),-1.84 (inactive),0.0884 (inactive),1.83,0.771 (inactive),-0.133,0.627,0.766,-0.0978,0.167,-0.255,-0.48,2.01 (inactive),0.501,0.253,0.377,0.801,0.88,-0.0289
COc1ccc(COC(=O)NN=C2C[C@@H](O)[C@@H](O)[C@@H]3[C@@H]4C(=O)N(c5ccc(F)cc5F)C(=O)[C@@H]4CC[C@@H]23)cc1,-1.42,0.935 (inactive),-0.423 (inactive),0.0088 (inactive),-0.524,0.488 (inactive),0.0215,-0.0901,0.14,-0.117,0.911,0.262,1.18,0.3 (inactive),-0.665,-1.53,-0.076,-0.267,-0.69,0.532
CCCCc1nc2c(c3c1C[C@H](C)OC3)CN(CCC(C)C)CC2,1.49,-0.147 (inactive),-1.52 (inactive),-1.07 (inactive),2,0.567 (inactive),-0.114,0.582,1.11,-0.0627,0.956,-0.0466,-0.47,-0.0873 (inactive),0.627,1.25,0.488,1.26,0.562,0.0968
CO[C@H]1COC(=O)[C@@H]2CCCN2C(=O)CC=C[C@@H](C)[C@H](OC)COC(=O)CC=C[C@@H]1C,1.54,-1.94 (inactive),-1.32 (inactive),-0.611 (inactive),-0.361,-0.323 (inactive),-0.0208,1.48,0.991,0.34,0.401,-0.569,-1.28,-0.555 (inactive),1.09,1.06,1.64,1.47,1.63,1.5
COc1ccc(O[C@@H]2[C@H](O)CO[C@H]2C=CC#Cc2ccccc2)cc1,0.101,0.937 (inactive),-0.777 (inactive),0.958 (inactive),0.0101,0.338 (inactive),-0.197,0.347,-0.413,-0.228,1.32,-0.477,-0.716,0.167 (inactive),0.199,-0.207,-0.352,0.103,0.438,0.539
O=C1[C@H]2[C@H]3[C@H](O)[C@H](O)CC(=NOC[C@@H](O)COCc4ccco4)[C@H]3CC[C@H]2C(=O)N1Cc1ccc2c(c1)OCO2,1.29,-0.285 (inactive),-0.279 (inactive),-1.09 (inactive),-0.829,0.617 (inactive),-0.29,0.154,-0.0875,-0.0039,0.285,0.534,-1.5,0.204 (inactive),0.11,1.28,0.986,0.83,1.39,0.0751
COC(=O)[C@H](C)NC(=O)[C@@H](C)CO,1.46,0.0198 (inactive),-0.0164 (inactive),0.669 (inactive),1.68,-0.8 (inactive),-0.0607,0.67,1.07,-0.0578,0.241,0.0939,-0.469,0.364 (inactive),0.572,0.844,0.499,0.258,0.338,-0.776
COCCOC(=O)N1C(=O)[C@@]2(c3cc(C#Cc4ccc(OC)cc4)ccc31)[C@H](C(=O)N1CCN(c3ncccn3)CC1)[C@H]1C(=O)O[C@H](c3ccccc3)[C@H](c3ccccc3)N1[C@@H]2c1ccc(OCCO)cc1,1.55,2.04 (inactive),1.46 (inactive),5.06 (inactive),2.12,-0.371 (inactive),0.192,0.918,1.11,0.232,0.593,0.61,0.628,0.688 (inactive),0.968,0.043,0.624,1.11,1.19,1.03
CCOC(=O)CCN1C(=O)[C@H]2[C@H]3[C@H](O)C=CC(=O)[C@@H]3CC[C@H]2C1=O,0.0492,0.595 (inactive),0.361 (inactive),1.42 (inactive),0.215,0.399 (inactive),-0.239,0.641,0.629,0.0439,0.0705,-0.222,-0.437,-0.173 (inactive),0.605,0.323,0.678,0.518,0.541,-0.0901
NCCCCCNC(=O)[C@@H]1C[C@@H]2C(=O)N3CCC[C@H]3C(=O)N2[C@@H]1c1cccc(OCCO)c1,1.35,-0.486 (inactive),-0.703 (inactive),-0.652 (inactive),1.41,-0.104 (inactive),0.948,0.989,0.613,0.364,0.963,1.61,0.948,-0.298 (inactive),0.506,0.821,0.515,0.984,1.17,1.63
CC(C)=C1C(=O)C(c2ccccc2)=C2CN3C(=O)N(CCc4ccccc4)C(=O)[C@]3(Cc3ccc(F)cc3)[C@H]21,1.11,-0.129 (inactive),-0.0353 (inactive),0.135 (inactive),2.04,-1.7 (inactive),0.253,-1.25,-1.3,0.119,-0.0467,0.993,1.21,0.762 (inactive),-0.625,-0.643,-2.06,-0.655,-1.92,0.51
O=C1C2=CC[C@H]3C(=O)N(Cc4ccc5c(c4)OCO5)C(=O)[C@H]3[C@H]2[C@H](O)[C@@H]2O[C@H]12,-1.05,-0.108 (inactive),-0.682 (inactive),-0.611 (inactive),0.24,0.347 (inactive),-0.166,0.616,0.632,0.0083,0.557,-0.141,-0.51,0.867 (inactive),0.385,0.526,0.65,0.459,0.347,0.29
CCCNC(=O)[C@@H]1c2ccccc2C(=O)N(c2ccc(C)cn2)[C@H]1c1ccc(CO)cc1,0.129,-1.03 (inactive),-0.144 (inactive),-0.926 (inactive),0.553,-0.0365 (inactive),-0.0769,-1.08,-0.798,-0.299,1.78,0.662,0.733,1.12 (inactive),-0.584,-0.503,-0.327,-1.06,-0.537,1.14
